Test results published in PubChem BioAssay AID720709 (National Center for Advancing Translational Sciences (NCATS), 2013).
Hit rate of the full screen: of about 360,000 compounds, about 520 (0.14%) were called active. Not shown: some 3% with an inconclusive outcome. Only a selection was taken, and actives are over-represented in it overall. Values without a mark were called inactive. The call rests on the fitted dose curve; in most records, active means well fitted inhibition curve with a large enough effect; inconclusive means small, poorly fitted or top-dose-only effect; inactive means no such curve, though single readings can be large or run the other way.

Molecular target: Rap guanine nucleotide exchange factor 3 (Homo sapiens) (UniProt O95398)
Assay: qHTS for Antagonist of cAMP-regulated guanine nucleotide exchange factor 3 (EPAC1): primary screen; further: nearly all actives have a fitted effect of over 50% in size
Settings: EPAC1 GEF assay, Rap1b-BODIPY-GDP exchange fluorescence; series mostly up to 115 µM; activity change, negative = inhibition: at the top concentration
From the text: In multi-cellular eukaryotic organisms, the effects of cAMP are transduced by two ubiquitously-expressed intracellular cAMP receptors, the classic protein kinase A/cAMP-dependent protein kinase (PKA/cAPK) and the more recently discovered exchange protein directly activated by cAMP/cAMP-regulated guanine nucleotide exchange factor (EPAC/cAMP-GEF). Both PKA and EPAC are ubiquitously expressed in all tissues, and an increase in intracellular cAMP levels will lead to the activation of both PKA and EPAC. Therefore, careful dissections of the individual role and relative contribution of EPAC and PKA within the overall cAMP signaling in various model systems are critical for further elucidating the mechanism of cAMP signaling. To date no EPAC-specific antagonists and agonist, as well as isoform-specific agonists have been reported, and developing EPAC-specific pharmacological probes to determine the physiological functions that EPAC play in the overall cAMP-mediated signaling remains a major challenge within the research field. Furthermore, identified regulators of EPAC may lead to new mechanism-based therapeutic strategies specifically targeting the EPAC / cAMP-signaling components as EPAC has been implicated to play important roles in major human pathological conditions such as diabetes, heart disease, and cancer. This qHTS will be used to screen the Molecular Libraries Small Molecule Repository (MLSMR) as a concentration-titration series using the NCGC unique quantitative screening (qHTS) platform to find inhibitors for EPAC1. In addition, this assay will also be used as a counterscreen for the EPAC2 qHTS. This fluorescent based assay is developed and validated for EPAC1 that measures exchange using EPAC effector Rap1 complex with BODIPY-GDP, a GDP analog with a tethered fluorophores. Inhibitors are identified by monitoring the change in fluorescence signal as the exchanged free BODIPY-GDP has a reduced fluorescence compared to Rap1-bound BODIPY-GDP. Decrease in signal (inhibition) is the desired outcome for the EPAC1 antagonist while no activity in this assay is desired for the EPAC2 antagonist counterscreen. de Rooij, J., Zwartkruis, F. J., Verheijen, M. H., Cool, R. H., Nijman, S. M., Wittinghofer, A., and Bos, J.L. (1998) Nature 396, 474-477 [2] Kawasaki, H., Springett, G. M., Mochizuki, N., Toki, S., Nakaya, M., Matsuda, M., Housman, D. E., and Graybiel, A. M. (1998) Science 282, 2275-2279 NIH Chemical Genomics Center [NCGC] NIH Molecular Libraries Probe Centers Network [MLPCN] MLPCN Grant: NS066510 Assay Submitter (PI): Xiaodong Cheng, The University of Texas, Medical Branch
Briefly, three uL of reagents (100 nM EPAC1, 250 nM RAP1B-BODIPY-GDP, 50 uM GDP) were dispensed into a 1536-well Greiner black solid-bottom medium binding assay plate. Controls and test compounds (23 nL) were transferred to the plate via a Kalypsys pin tool equipped with a 1536-pin array. The plates were centrifuged at 1,000 rpm for 15 seconds followed by 5 minute incubation at room temperature. The assay plates were read at 5 minute intervals for 30 minutes in the ViewLux plate reader using 480nm excitation and 540nm emission filters. The results were normalized to the […] positive control ATA and DMSO.
Potency means the concentration at half of the fitted maximal effect.

Sequence of Rap guanine nucleotide exchange factor 3 (Homo sapiens) (O95398 whole entry, looked up): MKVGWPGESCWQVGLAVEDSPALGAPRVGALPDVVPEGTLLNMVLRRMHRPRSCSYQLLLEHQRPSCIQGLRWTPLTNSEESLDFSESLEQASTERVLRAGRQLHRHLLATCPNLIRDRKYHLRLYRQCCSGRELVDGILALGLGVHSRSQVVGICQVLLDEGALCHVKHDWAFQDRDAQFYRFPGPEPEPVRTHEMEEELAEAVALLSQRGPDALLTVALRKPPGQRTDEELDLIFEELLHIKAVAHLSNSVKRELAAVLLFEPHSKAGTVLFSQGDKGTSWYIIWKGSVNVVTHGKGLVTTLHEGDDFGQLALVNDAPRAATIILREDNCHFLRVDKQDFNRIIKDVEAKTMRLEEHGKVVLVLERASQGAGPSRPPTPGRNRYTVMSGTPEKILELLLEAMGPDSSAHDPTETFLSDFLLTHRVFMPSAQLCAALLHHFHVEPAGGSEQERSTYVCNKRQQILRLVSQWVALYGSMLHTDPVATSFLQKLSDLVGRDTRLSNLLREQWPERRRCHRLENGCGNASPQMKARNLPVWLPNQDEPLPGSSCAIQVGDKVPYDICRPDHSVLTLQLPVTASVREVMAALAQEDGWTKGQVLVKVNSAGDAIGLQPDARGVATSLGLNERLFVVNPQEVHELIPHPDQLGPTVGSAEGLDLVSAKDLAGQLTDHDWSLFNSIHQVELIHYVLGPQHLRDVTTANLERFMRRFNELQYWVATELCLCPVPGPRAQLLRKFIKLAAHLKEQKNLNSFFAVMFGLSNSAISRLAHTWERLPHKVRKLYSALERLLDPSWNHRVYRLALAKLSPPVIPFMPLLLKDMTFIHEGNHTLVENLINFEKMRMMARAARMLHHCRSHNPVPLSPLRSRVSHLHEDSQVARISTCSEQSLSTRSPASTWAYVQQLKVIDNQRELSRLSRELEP

| Compound | activity change, negative = inhibition | Potency |
| --- | --- | --- |
| COC(=O)C1(C(=O)OC)C/C=C\CN(S(=O)(=O)c2ccccc2[N+](=O)[O-])CCC1 | -24.3% | – |
| CCOC(=O)[C@]12CCCC=C1N(Cc1ccc3c(c1)OCO3)C(=O)[C@H](CC(=O)N1CCN(C(=O)c3ccco3)CC1)C2 | -27.1% | – |
| COC(=O)C1=CN(c2c(C)cc(C)cc2C)C(N)=C(C#N)C1c1cccc(F)c1 (stereo not drawn) | 7.23% | – |
| Cc1ccc(S(=O)(=O)N2[C@@H](Cc3ccccc3)CO[C@H]2CC(=O)OCc2ccccc2)cc1 | 5.33% | – |
| C#CCOCCOCCOCCNc1nc(N2CCN(C(=O)[C@H](CO)n3cc([C@@H](N)C(C)C)nn3)CC2)nc(N2CCN(C(=O)[C@H](CCC(=O)O)n3cc([C@@H](N)[C@H](C)CC)nn3)CC2)n1 | -7.4% | – |
| COc1cccc(CNC(=O)[C@@H]2CCCN2C(=O)[C@@H]2CCCN2C(=O)c2ccccc2)c1 | -7.07% | – |
| O=C(NCc1ccccc1)C(c1ccc(F)cc1)N1CCN(C(=O)C2CCCO2)CC1 (stereo not drawn) | -11.6% | – |
| CCc1oc(-c2ccc(OC)cc2)c(C(=O)OCCCCCO)c1C(C)OCCO (stereo not drawn) | -11.4% | – |
| CCOC(=O)C1C(C)C(C(C)(C)C)N(S(=O)(=O)c2ccc(C)cc2)C1c1ccccc1 (stereo not drawn) | -11.1% | – |
| CCCCCNC(=O)C1C(=O)Nc2ccccc2C(=O)N1C(C)(C)C (stereo not drawn) | 1.6% | – |
| Cc1cccc(C)c1NC(=O)C(c1ccc(C(F)(F)F)cc1)n1c(=O)c(-c2ccco2)nc2ccccc21 (stereo not drawn) | -14.7% | – |
| CC(=O)N1Cc2cc(C(=O)NCc3cccc(F)c3)nc(-c3cccc(C4=CCCC4)c3)c2[C@H]1CCO | -4.59% | – |
| Cc1ccc(S(=O)(=O)N2CC3C(=O)C[C@@H](c4ccccc4Cl)N(S(=O)(=O)c4ccc(C)cc4)C3CC2c2ccccc2)cc1 (stereo partly drawn) | 0.258% | – |
| COC(=O)[C@]12CCCCC=C1N(Cc1ccc3c(c1)OCO3)C(=O)[C@H](CC(=O)NCc1cccs1)C2 | 8.77% | – |
| CCCCOCCCNC(=O)C[C@@H]1C[C@@]2(C(=O)OC)CCCCC=C2N(CCC2=CCCCC2)C1=O | -20.6% | – |
| COc1ccc(C2=NN(c3nc4ccccc4s3)C(=O)C2)cc1 | – | 79.4 µM (active) |
| CCC(C(=O)NC(C)(C)C)n1c(-c2ccccc2)nc2ccccc21 (stereo not drawn) | -11.7% | – |
| COC(=O)[C@@]12C[C@@H](CC(=O)NCc3cccc(C(F)(F)F)c3)C(=O)N(Cc3ccco3)C1=CCC(C)(C)C2 | -20.9% | – |
| C=C1C(=O)[C@]23C[C@H]1CCC2[C@@]1(C)C(C[C@@H]3O)[C@](C)(C(=O)O)CC[C@@H]1O (stereo partly drawn) | -21.7% | – |
| Fc1cccc(Cc2c(-c3ccc(Cl)cc3)nc3ccc(Cl)cn23)c1 | -25.5% | – |
| Nc1nc2ncccn2c1-c1ccccc1 | -20.8% | – |
| CCCCCNC(=O)C(c1ccc(OC)cc1)n1c(=O)c(-c2ccccc2)nc2ccccc21 (stereo not drawn) | -4.26% | – |
| COCCNC(=O)c1cc2c(Br)ccc(Br)c2nc1N | -20.9% | – |

| Compound | activity change, negative = inhibition | Potency |
| --- | --- | --- |
| CC1=C(C(=O)N(C(C)C)C(C)C)CC(CC(=O)NCCCCc2ccccc2)C(=O)N1CCC1=CCCCC1 (stereo not drawn) | -21.9% | – |
| COc1cc(OC)cc(C2=Cc3ccccc3C(CC(=O)c3ccco3)N2c2ccc(-c3cnc(OC)nc3)cc2)c1 (stereo not drawn) | -2.98% | – |
| CC[C@@H]1CC2=C(C(=O)OC(C)(C)O2)[C@@H](CC)O1 | 2.98% | – |
| C#CCOCCOCCOCCNc1nc(N2CCN(C(=O)CCCCCCCCCCNC(=O)[C@H]([C@@H](C)CC)n3cc(CCCCN=C(N)N)nn3)CC2)nc(N2CCN(C(=O)CCCCCCCCCCNC(=O)[C@H](CO)n3cc(CCCSC)nn3)CC2)n1 | – | 44.7 µM (active) |
| O=C(NC1CCCC1)C1c2ccccc2OCC(=O)N1Cc1ccccc1 (stereo not drawn) | -15.9% | – |
| C[N+](C)(C)CCNC(=O)c1c[nH]c2ccccc12 | -10.3% | – |
| COc1ccc(C(c2nnnn2C2CCCC2)N2CCN(C/C=C/c3ccccc3)CC2)cc1 (stereo not drawn) | -1.03% | – |
| CN1OC[C@@H]2CN(S(=O)(=O)c3cccc4ccccc34)[C@H](c3ccc(N4CCCCC4)cc3)C[C@@H]21 | 1.95% | – |
| CCCCNC(=O)C[C@@H]1C[C@@]2(C(=O)OCC)CCC=C2N(Cc2ccco2)C1=O | -9.69% | – |
| C#CCOCCOCCOCCNc1nc(N2CCN(C(=O)C([C@@H](C)O)n3cc([C@@H](N)CCCCN)nn3)CC2)nc(N2CCN(C(=O)[C@H](CCCCN)n3cc(CN)nn3)CC2)n1 (stereo partly drawn) | 11% | – |
| CC(C)C[C@@H]1COc2cc(N3CCC[C@@H]3CO)ccc2S(=O)(=O)N1 | 21.2% | – |
| Cc1c(C(=O)OCC(=O)N2CCCC2=O)oc2ccccc12 | – | 79.4 µM (active) |
| COC(=O)[C@@]12C[C@@H](CC(=O)N3CCC(c4ccccc4)CC3)C(=O)N(Cc3ccccc3)C1=CCC(C)(C)C2 | 6.68% | – |
| CN(Cc1cn(Cc2ccc(C(F)(F)F)cc2)nn1)C1CN(Cc2cn(Cc3ccc(C(F)(F)F)cc3)nn2)S(=O)(=O)C1 (stereo not drawn) | -28.3% | – |
| CCNC(=O)c1cc2c(c(-c3cccc(-c4cncnc4)c3)n1)[C@H](CCO)N(C(C)=O)C2 | -10.6% | – |
| CCOC(=O)[C@]12CCCC=C1N(CCC1=CCCCC1)C(=O)[C@H](CC(=O)N1CCCCC1)C2 | 5.77% | – |
| CN(C)S(=O)(=O)c1cccc(C(=O)OCC(=O)N2CCCC2=O)c1 | -1.48% | – |
| CC(C)(O)C1=C[N+](=O)CC=C1 | 9.18% | – |
| CN(C)C1CN(Cc2cn(Cc3ccccc3)nn2)S(=O)(=O)C1 (stereo not drawn) | -19.8% | – |
| O=C(Nc1ccc2c(c1)OCCO2)C1c2ccccc2OCC(=O)N1Cc1ccccn1 (stereo not drawn) | -12.8% | – |
| CC(=O)N1Cc2cc(C(=O)NCc3cccc(F)c3)nc(-c3cccc(C4=CCCCC4)c3)c2[C@H]1CCO | -17.1% | – |
| CCN(CC)CCN(C)C(c1ccnc2ccccc12)c1nnnn1-c1ccc2c(c1)OCCO2 (stereo not drawn) | -3.49% | – |
| CCOC(=O)[C@]12CCCC=C1N(Cc1ccc3c(c1)OCO3)C(=O)[C@H](CC(=O)NCc1cccs1)C2 | -8.51% | – |

| Compound | activity change, negative = inhibition | Potency |
| --- | --- | --- |
| CCCNC(=O)C[C@@H]1CC[C@@H]2[C@H](COC[C@H](O)CN2C(=O)c2cc(Cl)cc(Cl)c2)O1 | -0.835% | – |
| CCc1nnc(NS(=O)(=O)c2ccc(NC(=S)NC(=O)/C=C/c3cccs3)cc2)s1 | – | 35.5 µM (active) |
| COC(=O)[C@]12CCCCC=C1N(Cc1cccc3ccccc13)C(=O)[C@H](CC(=O)N1CCOCC1)C2 | -27.4% | – |
| CCC(C)CN1C(=O)CSCC1(C)C(=O)NCc1ccccc1 (stereo not drawn) | -4.93% | – |
| COC(=O)[C@@]12C[C@@H](CC(=O)N3CCCCC3)C(=O)N(Cc3ccc4c(c3)OCO4)C1=CCC(C)(C)C2 | 5.33% | – |
| CCc1c(-c2ccc(F)cc2)ncn1Cc1cccc(-c2ccccc2)c1 | -18.4% | – |
| Cc1cccc(C)c1-n1nnnc1C1(C)CCC(=O)N1CCOc1ccccc1 (stereo not drawn) | 14.7% | – |
| CCOc1ccc(CCN2C(=O)C(=O)N([C@@H](Cc3ccc(O)cc3)CN3CCC[C@H]3CN3C(=O)C(=O)NC[C@@H]3CC(C)C)C[C@@H]2Cc2ccccc2)cc1 | -22.3% | – |
| CCCCCn1nnnc1C1c2ccccc2C(=O)N1Cc1ccco1 (stereo not drawn) | 4.16% | – |
| Cc1ccc(S(=O)(=O)N[C@H]2CCC[C@@H]2O)cc1 | -24.4% | – |
| CCOC(=O)[C@]12CCC=C1N(Cc1ccccc1)C(=O)[C@H](CC(=O)N1CCCC1)C2 | -6.85% | – |
| O=C(Nc1ccc(S(=O)(=O)Nc2nccs2)cc1)c1cc(-c2ccncc2)nc2ccccc12 | – | 79.4 µM (active) |
| Cc1cccc(C)c1NC(=O)C(c1cccc(F)c1)N1CCN(C)CC1 (stereo not drawn) | 6.48% | – |
| C#CCNC(=O)C[C@@H]1C[C@@]2(C(=O)OCC)CCCC=C2N(Cc2ccco2)C1=O | -7.54% | – |
| CCc1nnc(NS(=O)(=O)c2ccc(NC(=S)NC(=O)c3cccs3)cc2)s1 | -18.7% | – |
| CC(C)C[C@@H]1Cc2[nH][nH]c(=O)c2[C@H](CCc2ccccc2)O1 | -20% | – |
| Cc1cccc(C)c1NC(=O)C(c1cccc2ccccc12)n1c(=O)c(-c2ccco2)nc2ccccc21 (stereo not drawn) | -20.9% | – |
| CCc1nnc(NS(=O)(=O)c2ccc(NC(=O)c3cccc(OC(F)(F)C(F)F)c3)cc2)s1 | 6.32% | – |
| CC(=O)OCC(C)n1c(=O)c2ccccc2n1C(C)=O (stereo not drawn) | 14.3% | – |
| CCCCC(O)C1=C[N+](=O)CC=C1 (stereo not drawn) | 14.4% | – |
| COc1ccc(CC(N)c2csc(NC(=O)Nc3ccc(C(C)C)cc3)n2)cc1 (stereo not drawn) | -15.8% | – |
| CCOC(=O)c1c(C)[nH]c(C(=O)OCC(=O)N2CCCC2=O)c1C | -3.83% | – |
